Data taken from ChEMBL document CHEMBL4296182, “CO-ADD screening of NIH NCI Diversity Set V”.
For part of these data: Entries with a potency or affinity are not part of this list.

What was measured:
Staphylococcus aureus = experiment: Antibacterial activity against Staphylococcus aureus MRSA ATCC 43300 (CO-ADD:GP_020); MIC in CAMBH media using NBS plates, by Resazurin F(560/590); format: functional; conditions: Concentration 20 uM, ASSAY_TEST Inhibition of Bacterial Growth, detection method Resazurin, Fluorescence (ex560/em590), MEDIA CAMHB, plate type 384well, CORNING #3640, time 18 hr
Acinetobacter baumannii = experiment: Antibacterial activity against Acinetobacter baumannii ATCC 19606 (CO-ADD:GN_034); MIC in CAMBH media using NBS plates, by Resazurin F(560/590); format: functional; conditions: Concentration 20 uM, ASSAY_TEST Inhibition of Bacterial Growth, detection method Resazurin, Fluorescence (ex560/em590), MEDIA CAMHB, plate type 384well, CORNING #3640, time 18 hr
Escherichia coli = experiment: Antibacterial activity against Escherichia coli ATCC 25922 (CO-ADD:GN_001); MIC in CAMBH media using NBS plates, by Resazurin F(560/590); format: functional; conditions: Concentration 20 uM, ASSAY_TEST Inhibition of Bacterial Growth, detection method Resazurin, Fluorescence (ex560/em590), MEDIA CAMHB, plate type 384well, CORNING #3640, time 18 hr
Klebsiella pneumoniae = conditions: Concentration 20 uM; ASSAY_TEST Inhibition of Bacterial Growth; detection method Absorption (OD600); MEDIA CAMHB; plate type 384well; NBS; CORNING #3640; time 18 hr
Candida albicans = conditions: 20 µM
Cryptococcus neoformans = conditions: Concentration 20 uM; ASSAY_TEST Inhibition of Fungal Growth; detection method Resazurin; Absorption (OD600-OD570); plate type 384well; NBS; CORNING #3640

Compound | Inhibition (Staphylococcus aureus) | Inhibition (Acinetobacter baumannii) | Inhibition (Escherichia coli) | Inhibition (Klebsiella pneumoniae) | Inhibition (Candida albicans) | Inhibition (Cryptococcus neoformans)
c1ccc(-c2nc(-c3ccccn3)nc(-c3ccccn3)n2)nc1 | 2.88% | 10.22% | -0.02% | 10.56% | 2.65% | -6.65%
S=c1c2nc[nH]c2ncn1CCSC1=NC=NC2=NC=NC21 (centres undefined) | 4.54% | -14.19% | 7.44% | 7.27% | 5.38% | -9.8%
CSc1cccc(NC(=O)N2CCN(C)CC2)c1 | 0.63% | -10.8% | 6.03% | 6.8% | 3.78% | -18.46%
CCOC(=O)Cn1nc2oc(=O)c(CCN3CCN(c4ccccc4OC)CC3)c(C)c2c1C | 17.7% | -3.04% | 11.66% | 16.06% | 2.37% | -3.33%
CCCCCc1cccnc1 | 1.69% | -4.62% | 11.47% | 10.71% | 2.3% | -0.18%
NC(=O)/C(=C\c1ccncc1)c1cccc2ccccc12 | 3.23% | -18.71% | 6.96% | 13.72% | -4.11% | -6.45%
OCC1(CO)CC2(C1)CC(CO)(CO)C2 | 5.83% | -10.2% | 9.77% | 7.41% | -2% | 1.54%
O=C(NC(=S)Nc1cccc2c(O)cccc12)c1cccc(Br)c1 | 25.64% | -2.51% | 14.87% | 10.97% | 12.3% | -5.01%
Oc1ccccc1/N=C/c1c(O)ccc2ccccc12 | 7.8% | -11.56% | 8.07% | 1.58% | 52.3% | 25.14%
CCCc1nc2c(=O)n(C)c(=O)n(C)c2[nH]1 | 14.39% | -13.67% | 8.23% | 14.55% | 2.02% | -4.69%
O=C(O)c1cncc(Br)c1 | 13.85% | -13.95% | 3.81% | 4.04% | 6.23% | -7.23%
CCOC(=O)C(=O)C1C(=O)Nc2ccccc21 (centres undefined) | 11.5% | 4.6% | -3.33% | 15.66% | 13.9% | -6.08%
COc1cc(-c2ccc(NC(=O)NC3CC3)c(OC)c2)ccc1NC(=O)NC1CC1 | 15.12% | -9.96% | 13.19% | 5.08% | 3.52% | -5.24%
Cc1ccc(Nc2nc(Cl)nc3ncn(C)c23)c(C)c1 | 8% | 11.23% | -0.86% | 14.74% | 2.26% | -7.52%
c1ccc(-n2c3ccccc3c3ccccc32)cc1 | 0.65% | -3.58% | 6.48% | 0.88% | 5.95% | 11.23%
CN1N=C(N)c2cn(C3OC(COP(=O)(O)O)C(O)C3O)c3ncnc1c23 (centres undefined) | 8.75% | 8.14% | -1.62% | 4.46% | -1.48% | -0.7%
CCOC(=O)c1c[nH]nc1O | 2.24% | -6.35% | -2.97% | 21.4% | -1.88% | 1.44%
Cc1c(CCO)c(=O)n2n1CCCC2 | -14.7% | -6.34% | -10.48% | 7.18% | -0.03% | 3.75%
Cc1nnc(-n2cccc2)s1 | 4.2% | -10.69% | 7.04% | -0.01% | 2.45% | -10.77%
C=CCOc1c(CCC)cc(CCC)cc1C(N)=O | 13.21% | 14.83% | 1.32% | 19.26% | 5.23% | -4.27%
O=C(Nc1ccc(Cl)cc1)c1cc2c(cc1O)[nH]c1ccccc12 | -1.15% | -12.34% | 2.48% | 13.56% | 8.44% | -5.53%
NC(=O)c1cc(Br)cc(C2CCCCC2)c1O | 12.02% | -1.26% | 2.39% | 15.38% | 2.63% | -10.76%
OCCN1CCSC1=S | 15.14% | -9.39% | 8.07% | 16.39% | 1.12% | -6.82%
Cc1nnc(Cc2ccccc2)c2[nH]nc(C)c12 | 16.17% | 11.32% | 1.75% | 14.15% | 5.79% | -4.44%
COc1ccc(C(=O)Oc2cccnc2O)cc1 | -4.34% | 16.28% | -5.51% | 12.02% | 4.27% | -4.22%

Compound | Inhibition (Staphylococcus aureus) | Inhibition (Acinetobacter baumannii) | Inhibition (Escherichia coli) | Inhibition (Klebsiella pneumoniae) | Inhibition (Candida albicans) | Inhibition (Cryptococcus neoformans)
CN1CCc2ccccc2C1Cc1ccccc1NC(=O)c1sc2ccccc2c1Cl (centres undefined) | 1.84% | -6.84% | 0.33% | 11.11% | 2.39% | -3.5%
Oc1ccc(Nc2ccc3ccccc3c2)cc1 | -6.35% | -10.62% | -3.9% | 4.89% | 3.31% | -6.09%
O=C(O)c1cccc2c1C(=O)c1cccc3snc-2c13 | 11.24% | 8.28% | -4.32% | 2.89% | 21.9% | -0.5%
O=C(Oc1ccccc1)c1cccc2cccc(C(=O)Oc3ccccc3)c12 | 17.84% | 0.5% | -0.78% | 14.06% | 7.13% | -3.03%
O=C(Nc1ccccc1-c1ccccc1)C(=O)Nc1ccccc1-c1ccccc1 | 3.9% | -8.51% | -14.91% | 2.5% | 2.13% | 4.35%
O=C(O)Cc1sc(O)nc1O | 3.49% | -13.46% | 1.48% | 28.66% | 28.5% | -2.77%
c1ccc2cc(OCCOCCOc3ccc4ccccc4c3)ccc2c1 | 11.38% | 0.36% | 5.4% | 11.21% | 5.37% | -6.02%
O=C(c1ccccc1)c1ccc[nH]1 | -0.8% | -3.74% | -15.34% | 11.78% | 2.09% | 18.91%
O=C(N(c1ccccc1)c1ccccc1)N(c1ccccc1)c1ccccc1 | 13.33% | 0.28% | 8.76% | 13.27% | 9.21% | -13.12%
CC(=O)Nc1ccc(S(=O)(=O)N/N=c2/sc3ccccc3n2C)cc1N | 12.5% | 3.99% | 3.58% | 3.38% | -0.64% | -8.3%
O/N=C(/c1ccccc1)c1ccc2c3c(cccc13)CC2 | -1.68% | -12.52% | 6.08% | 9.85% | 11.2% | -8.52%
CCCCCC(=O)N1CCCCC1 | 5.23% | -9.77% | 7.04% | 14.07% | 3.39% | 2.22%
CN(C)CC1C2CCC(C2)C1O (centres undefined) | 7.18% | -12.67% | 8.84% | 23.62% | 0.82% | -7.67%
COC(=O)c1cc(C)nc2c(C)cc3[nH]c4ccccc4c3c12 | -3.37% | -0.23% | -15.24% | 17.6% | 8.78% | 0.02%
C#CCNc1ccc(C(=O)OCC)cc1 | 7.69% | 8.65% | -0.61% | 11.49% | 5% | -3.8%
Cc1cc2nc3ccc(N(C)C)cc3[s+]c2cc1N.[Cl-] [TOLONIUM CHLORIDE] | -5.05% | -12.21% | 2.47% | 19.75% | 1.87% | -7.34%
COc1cc(/C=N/N=c2\[nH]c3c(=O)n(C)c(=O)n(C)c3[nH]2)ccc1O | 15.24% | -6.89% | 14.34% | -8.37% | 48.3% | 33.61%
CC1(C)CC(Nc2ccc(Nc3ccccc3)cc2)CC(C)(C)N1 | 6.04% | 9.93% | -3.22% | 10.49% | 1.33% | -0.13%
CC(=O)O.COc1ccc2nccc(/C=C/c3ccnc4ccc(OC)cc34)c2c1 | 1.03% | -11.4% | 10.64% | 6.2% | 5.73% | -5.13%
Clc1ccc(-c2nc(-c3cc4cc(Cl)ccc4o3)cs2)cc1 | -3.66% | 8.53% | 11.7% | 9.81% | 1.45% | -4.29%
CCCCN1C(=O)CC(C(=O)OCC)=C1C | -5.09% | -15.76% | -0.5% | -4.24% | 1.93% | -4.18%
Oc1ccc(Nc2ccnc3cc(Cl)ccc23)cc1 | -0.21% | 16.04% | -4.01% | 17.31% | 0.86% | -3.23%
c1ccn(CCc2ccncc2)c1 | 10.09% | -4.91% | 7.14% | 10.92% | 2.03% | -5.95%
CC(=O)c1cc(O)c2ccccc2c1O | 4.01% | -14.11% | 0.42% | 7.57% | 24.1% | 6.09%
